According to PubChem BioAssay AID687001 (Broad Institute, 2013):
Results with a measured potency or affinity are listed apart.

Target: Protein S100-A4 (Homo sapiens) (UniProt P26447)
Test: human S100A4 peptide interaction inhibition curves – biochemical, fluorescence polarization, cherry-picked hits, dose response (AID 687001);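 note: 0% = DMSO neutral control wells and -100% = TFP positive control wells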
Conditions: FP, S100A4/TAMRA-myosin IIA peptide binding; series mostly up to 11 µM; activity change, negative = inhibition: at the top concentration;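 active = signal-lowering compounds whose fitted half-maximal concentration is at or below twice the top tested dose in every run; inconclusive = runs disagree, flat 30 to 70% inhibition, or poor curve fit; inactive = the rest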

Protein S100-A4 (Homo sapiens), sequence (P26447 whole entry, looked up): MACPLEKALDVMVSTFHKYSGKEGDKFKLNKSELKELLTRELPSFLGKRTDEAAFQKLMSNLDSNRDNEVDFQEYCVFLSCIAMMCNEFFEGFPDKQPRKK

Activity change, negative = inhibition, inactive:
CCOC(=O)C1CCCN(C(=O)c2cc(S(=O)(=O)N3CCCCCC3)ccc2OC)C1 (stereo unspecified) -5.58%
C[C@@H]1CN([C@@H](C)CO)C(=O)c2cc(C#CCc3ccccc3)cnc2O[C@@H]1CN(C)CC1CC1 5.32% [at 10 µM]
CCCCSc1nnc(-c2ccccc2N)c(=O)[nH]1 3.48%
O=C(Nc1ccc(C(F)(F)F)cc1)N[C@H]1C=C[C@@H](CC(=O)N2CCCCC2)O[C@@H]1CO -4.35%
O=C(O)c1ccccc1SCCS(=O)(=O)c1ccc(Cl)cc1Cl -2.33%
COc1ccc(OC)c(NC(=O)CSc2nnc(CNC(=O)c3cc(OC)c(OC)c(OC)c3)o2)c1 -5.15%
COC(=O)[C@@]12C[C@@H](CC(=O)N3CCN(C(=O)c4ccco4)CC3)C(=O)N(CCc3ccc(OC)c(OC)c3)C1=CCC(C)(C)C2 -1.37%
O=C(NCCCc1ccccc1)c1cccc(NC(=O)C2CCC2)c1 -3.35%
CC(=O)Nc1ccc(Nc2nnc(-c3ccc(C)c(S(N)(=O)=O)c3)c3ccccc23)cc1 -7.44%
CCNC(=O)NC(=O)CSc1cccc(C(F)(F)F)c1 -3.71%
CCC(=O)N1CCC(C)(C(=O)NCc2ccc(F)cc2)C1 (stereo unspecified) -3.36%
CC(=O)Nc1ccc(S(=O)(=O)Nc2ccc3c(c2)OCO3)cc1 -3.04%
CN1c2ccc(-c3cccc(F)c3)cc2[C@H]2[C@H](CCN2C(=O)c2ccccc2F)[C@H]1CO 0.162% [at 10 µM]
O=C(COC(=O)C12CC3CC(CC(Br)(C3)C1)C2)Nc1c(F)cccc1F -1.4%
O=C(CNC(=O)c1ccco1)NNC(=O)c1ccc(Br)cc1 -1.14%
COc1ccc(-c2ccc3c(c2)O[C@H](CN(C)Cc2cccnc2)[C@@H](C)CN([C@H](C)CO)S3(=O)=O)cc1 2.75%
